About 83,000 compounds went through this panel and 20% of them were active in at least one assay; those are over-represented in the sample as a whole.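 Interpretation: 100, growth as untreated; towards 0, rising growth inhibition; 0, no net growth; 0 to -100, cell death. Compounds scoring below 10 were considered active.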 Unmarked numbers belong to inactive results. Active and inactive are the calls of the source.
The compounds below were run on HL-60(TB) leukemia (assay: NCI-60 one-dose screen, 48 h (100 = growth as untreated, 0 = no growth, -100 = all killed)). Conditions: 10 µM unless noted.

SMILES	growth
CCN(CC)CCC(CNc1c(C)cnc2cc(Cl)ccc12)c1ccc(Cl)c(Cl)c1 (stereo not given)	51.5%
Cc1ccc(-c2nn(Cc3cn(-c4cc(C)nc5ccccc45)nn3)c3ncnc(N)c23)cc1	83.1%
Cc1cccc2c(N)c3ccccc3nc12	9.2% (active)
C=CC[N+](C)(C)C	107%
CC1(C=O)NC(=O)NC1=O (stereo not given)	87.5%
CCC1CN2C(=N1)c1ccccc1-c1cc(Cl)ccc12 (stereo not given)	2.51% (active)
Cc1cc2c(C(C)C)c(O)c(O)c(C=NCCCCC(=O)O)c2c(O)c1-c1c(C)cc2c(C(C)C)c(O)c(O)c(C=NCCCCC(=O)O)c2c1O	42.6%
COc1ccc(NC(=O)c2cc(NCc3cc(O)ccc3O)ccc2O)cc1	43.8%
COc1ccc(C2=NNC(c3cc(Cc4ccc(O)c(C5CC(c6ccc(OC)cc6)=NN5)c4)ccc3O)C2)cc1 (stereo not given)	17.2%
O=NN(CCCl)C(=O)NCc1ccc(-c2ccc(CNC(=O)N(CCCl)N=O)cc2)cc1	88.6%
COc1ccc2c(c1)CC/C(=C\c1ccc(OCC(=O)Nc3nc4ccccc4s3)cc1)C2=O	87.6%
CCc1c2c(nc3ccc(OCc4ccc(B(O)O)cc4)cc13)-c1cc3c(c(=O)n1C2)COC(=O)[C@]3(O)CC	-40.8% (active)
CN1CCN(Cc2ccc(NC(=O)c3cncc(C#Cc4cnc(N)c5ccc(C#N)cc45)c3)cc2C(F)(F)F)CC1	-17% (active)
CC(C)c1nc(N(C)S(C)(=O)=O)nc(-c2ccc(F)cc2)c1/C=C/[C@@H](O)C[C@@H](O)CC(=O)O	114%
COc1ccc(S(=O)(=O)n2c3ccccc3n3ncc(-c4nnc(C)o4)c23)cc1	12.2%
O=C(Nc1ccc(Br)cc1F)c1cc(I)ccc1O	-33.3% (active)
CCCCCCCCCCCCCCCCOCCCOP(=O)(O)C1CCCN(O)C1=O (stereo not given)	-13.6% (active)
COC(=O)[C@]12CC[C@@H](C)[C@H](C)[C@@H]1C1=CC[C@@H]3[C@@]4(C)C(C=O)=C[C@@](C)(COS(C)(=O)=O)C4[C@H](O)C[C@@]3(C)[C@]1(C)CC2 (stereo not given in full)	-34.4% (active)
CC(=O)OC[C@H]1O[C@H](OC(C)=O)[C@H](NC(=O)/C=C/CCl)[C@@H](OC(C)=O)[C@@H]1OC(C)=O	96.4%
CC[C@@H](C(=O)[C@@H](C)[C@@H](O)[C@H](C)[C@@H]1O[C@@H]([C@@H](CC)C(=O)O)CC[C@@H]1C)[C@H]1OC2(C=C[C@@H](O)[C@]3(CC[C@@](C)([C@H]4CC[C@](O)(CC)[C@H](C)O4)O3)O2)[C@H](C)C[C@@H]1C (stereo not given in full)	-45.6% (active)

SMILES	growth
Oc1cccc2c1NCCC2	7.84% (active)
COC(=O)C1=NNC(=S)N(c2cc(C)[nH]n2)C(=O)C1	100%
O=C(CSCC(=O)N/N=C/c1ccccc1O)N/N=C\c1ccccc1O	-32.8% (active)
Nc1nc2c(c(-c3nc(N)nc4c3CCc3ccccc3-4)n1)CCc1ccccc1-2	105%
CN1CCN(C(=O)[C@@]2(C)CC[C@]3(C)CC[C@]4(C)C(=CC[C@@H]5[C@@]6(C)CCC(=O)NC(C)(C)[C@@H]6CC[C@]54C)[C@@H]3C2)CC1	-35.8% (active)
CNC(=O)c1cc(Oc2cccc3nc(Nc4ccc(Cl)c(F)c4)ccc23)ccn1	95%
COc1ccc(-c2nc(SCCC(C)C)nc(N/N=C\c3cccc(Cl)c3)c2C#N)cc1	82%
COc1cccc(CNC(=O)c2cccc(C3CC(=O)c4c(cc(OC)c(OC)c4OC)O3)c2)c1 (stereo not given)	43.9%
CCNC(=O)Oc1ccc(/C(=C(/C)Cc2ccc(OC)cc2)c2ccc(OCCN3CCCCCC3)cc2)cc1	38.1%
C#C[C@]1(O)CC[C@H]2[C@@H]3CC=C4c5nc(Nc6ccccn6)sc5CC[C@]4(C)[C@H]3CC[C@@]21C	10.6%
O=C1c2c(c3c4ccccc4[nH]c3c3ccc4ccccc4c23)C(=O)N1CCN1CCNCC1	43.6%
Nc1ncnc2c1N=C(c1ccc(Br)cc1)CC(c1cccc(Nc3ccnc4cc(C(F)(F)F)ccc34)c1)N2 (stereo not given)	38.1%
CCCC[n+]1c(/C=C\c2c(OC)cc(OC)cc2OC)ccc2ccccc21	-58.8% (active)
Nc1c(C(=O)Nc2cccc3ccccc23)sc2nc3c(cc12)CCCC3	-11.1% (active)
Brc1ccccc1Nc1ccc2nnc(-c3ccncc3)n2n1	96.4%
C/C(=N\NC(=O)Cn1c(-c2ccc(S(C)(=O)=O)cc2)nc2ccccc21)c1ccc(Cl)cc1	74.8%
O=C(O)c1cc([N+](=O)[O-])ccc1Br	105%
COc1ccc(C(=O)CSc2nc(-c3cc(OC)ccc3OC)cc(-c3ccc(Cl)cc3)c2C#N)cc1	106%
Cc1ccc2[nH]c(=O)cc(-n3nncc3COc3ccc(C=O)cc3)c2c1	107%
COc1ccc(-c2nc(SC(C)C)nc(NNC(N)=S)c2C#N)cc1	14.3%

Reference: PubChem BioAssay (NCI)
